Most compounds without a hit are left out; they make up all but 2.1% or so of the library.
PfHsp90 set2: growth inhibition of PfHsp90-expressing yeast, primary screen, antimalarial PfHsp90 inhibitor project, S. cerevisiae, BacTiter-Glo luminescence, single point, set 2; BacTiter-Glo ATP, 48 h; yeast lacking PDR1 and PDR3 efflux regulators; inhibition, % at 9.4 µM; 0.32% of 310,000 active;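 active means every replicate shows inhibition above about 80%, whatever the replicate mean, limit read from the data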;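 further: 0% = DMSO neutral controls and 100% = 20 µM radicicol positive controls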
Casp6 inh: human caspase-6 inhibitors, primary screen, biochemical, VEID-R110 fluorescence, single point, set 2; purified caspase-6, Z-VEID-R110 cleavage fluorescence; inhibition, % at 12.5 µM; 0.53% of 350,000 active; P55212;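 active means mean inhibition across replicates at least about 35%, with every replicate also reaching that limit, limit read from the data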;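 further: 0% = median of neutral control wells and 100% = no fluorescence left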
Target sequence (P55212 24-179 limits assumed): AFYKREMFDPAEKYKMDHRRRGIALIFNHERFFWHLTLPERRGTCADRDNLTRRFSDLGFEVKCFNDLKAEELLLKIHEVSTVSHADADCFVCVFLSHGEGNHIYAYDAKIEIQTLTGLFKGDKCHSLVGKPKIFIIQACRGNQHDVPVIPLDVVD
Target sequence (P55212 194-293 limits assumed): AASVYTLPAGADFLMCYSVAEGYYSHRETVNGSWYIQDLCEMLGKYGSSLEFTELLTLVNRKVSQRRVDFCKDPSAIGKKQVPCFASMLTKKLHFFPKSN
SIRT5 inh: SIRT5 desuccinylase inhibitors, primary screen, biochemical, fluorescence imaging, single point, set 5; NAD-dependent protein deacylase sirtuin-5, mitochondrial (Homo sapiens), Q9NXA8; Purified SirT5, succinyl-peptide AMC, trypsin-coupled fluorescence; inhibition, % at 15 µM; 1.1% of 330,000 active; in the data active means inhibition above about 15%
Target sequence (Q9NXA8 whole entry, looked up): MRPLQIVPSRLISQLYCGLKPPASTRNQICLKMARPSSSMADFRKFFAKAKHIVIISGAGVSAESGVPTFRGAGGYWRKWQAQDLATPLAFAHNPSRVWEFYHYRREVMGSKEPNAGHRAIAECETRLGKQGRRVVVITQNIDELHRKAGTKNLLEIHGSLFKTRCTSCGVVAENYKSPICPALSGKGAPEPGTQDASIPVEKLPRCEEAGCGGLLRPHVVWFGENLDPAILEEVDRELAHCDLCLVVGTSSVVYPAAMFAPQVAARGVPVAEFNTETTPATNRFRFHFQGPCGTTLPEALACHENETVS
NSD2 inh: NSD2 histone methyltransferase inhibitors, primary screen, biochemical, AlphaScreen, single concentration, set 2; Histone-lysine N-methyltransferase NSD2 (Homo sapiens), O96028; NSD2 peptide methylation, 120 min; inhibition, % at 12.5 µM; 0.54% of 310,000 active; in the data active means inhibition above about 50%
ARNT TACC3 PPI: disruptors of ARNT/TACC3 protein interaction, primary screen, biochemical, AlphaScreen, single concentration; 0.66% of 390,000 active; inhibition, % at 9.99 µM; AlphaScreen His-ARNT PAS-B/GST-TACC3 binding, luminescence; TACC3 fragment carries E629A point mutation; Transforming acidic coiled-coil-containing protein 3 (Homo sapiens), Q9Y6A5;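 active means mean inhibition of replicates at least 50% and at least half of replicates each reaching 50%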;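 further: 0% = complete ARNT plus TACC3 wells and 100% = ARNT alone without TACC3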
Numbers without * were called inactive; x = no result shown; + = active, no number.

SMILES	PfHsp90 set2	Casp6 inh	SIRT5 inh	NSD2 inh	ARNT TACC3 PPI
Clc1ccc(CCC(Cn2ccnc2)Sc2c(Cl)cccc2Cl)cc1 (stereo unspecified)	88.0*	8.4	-2.1	x	0.3
NN=C1C(Cl)=C(Cl)C(Cl)=C1Cl	x	96.5*	8.0	4.4	x
COC(=O)[C@@H]1[C@@H](CO)[C@@H]2Cn3c(ccc(-c4ccccc4F)c3=O)[C@H]1N2CC1CCCC1	x	-0.3	-3.8	x	-3.0
O=C(Cc1cccnc1)N1CCCCN2[C@H](CO)[C@H](c3ccc(/C=C/c4ccccc4)cc3)[C@@H]2C1	x	0.9	2.5	x	6.8
Cc1cccc(N2C(=O)/C(=C/c3ccc(N4CCN(C)CC4)o3)C(=O)NC2=S)c1C	17.4	16.9	-0.9	50.6*	-9.4
CCC(=O)N1[C@@H]2c3ccc(-c4ccc(F)cc4)c(=O)n3C[C@H]1[C@H](CO)[C@H]2C(=O)OC	x	1.0	-14.8	x	3.6
COc1ccc(N2C(=O)/C(=C/c3ccc(OC)c(OC)c3)C(=O)NC2=S)cc1	7.9	17.2	5.4	21.1	11.2
COC(=O)C1=C(C(=O)OC)C2OC1c1cc3ccccc3cc12	132.1*	6.1	x	-3.6	9.3
COC(=O)[C@@H]1[C@@H](CO)[C@@H]2Cn3c(ccc(-c4cccc(F)c4)c3=O)[C@H]1N2Cc1ccccc1	x	1.3	1.9	x	3.7
Cc1cc2c(C(C)C)c(O)c(O)c(C=O)c2c(O)c1-c1c(C)cc2c(C(C)C)c(O)c(O)c(C=O)c2c1O	x	17.9	24.8*	x	x
CC(C)(C)C(=O)c1cn(CC(=O)NCc2ccco2)c2ccccc12	-19.9	0.3	17.0*	-0.2	0.1
C[N+](C)(C)Cc1ccccc1	11.2	75.7*	-1.6	x	-1.3
COc1ccc2nc(/N=C/c3c(O)n(-c4cccc(Cl)c4)c(=O)[nH]c3=O)sc2c1	-1.9	x	x	0.2	79.4*
COc1cccc(N2C(=O)NC(=O)/C(=C/c3ccc4c5c(cccc35)CC4)C2=O)c1	x	22.8	36.9*	25.6	x
COC(=O)[C@@H]1[C@@H](C(=O)OC)C2(c3ccccc3-c3ccccc32)N(c2ccc(Cl)cc2)N1C#N	-25.6	0.0	16.9*	-3.8	x
Clc1ccc(Cn2ccnc2)cn1	x	-4.9	-2.5	0.6	3.9
CN1C(=O)C(=Cc2ccc(N3CCCCCC3)o2)C(=O)N(C)C1=S	15.0	x	x	4.5	-5.5
CN1C(=O)NC(=O)/C(=C/c2ccc([N+](=O)[O-])s2)C1=O	45.9	19.9	5.8	37.2	19.2
Cc1c(N=Nc2c(O)n(Cc3ccccc3)c(=O)[nH]c2=O)c(=O)n(-c2ccccc2)n1C	11.8	x	x	-3.9	62.2*
COC1CCC(OC2CC(C3(C)CCC4(CC(O)C(C)C(C(C)/C=C(\C)C(=O)C(C)CC(C)C(=O)O)O4)O3)OC3(OC(C4OC(O)(CO)C(C)CC4C)CC3C)C2C)OC1C (stereo unspecified)	105.7*	11.2	24.1*	x	-1.2
COC(=O)[C@@H]1[C@@H](CO)[C@@H]2Cn3c(ccc(C4=CCCC4)c3=O)[C@H]1N2CC1CCCC1	x	2.1	2.5	x	x
CN(C)C(=S)SSC(=S)N(C)C	108.2*	-1.9	-4.9	x	30.3
COC(=O)[C@H]1[C@H](CO)[C@H]2Cn3c(ccc(C4=CCCCC4)c3=O)[C@@H]1N2Cc1ccccc1OC	x	0.4	0.7	x	x
COc1ccc(N2C(=O)/C(=C/c3ccc(C)o3)C(=O)NC2=S)c(OC)c1	-2.6	37.8*	7.8	46.8	1.0
O=C(Cc1cccs1)N1Cc2ccccc2-n2nncc2C1	x	40.8*	4.3	x	x
SMILES	PfHsp90 set2	Casp6 inh	SIRT5 inh	NSD2 inh	ARNT TACC3 PPI
COCCCn1c(N)c(C(=O)NCc2ccco2)c2nc3ccccc3nc21	-7.3	98.5*	x	0.2	17.6
N#Cc1cccc(-c2ccc([C@H]3[C@@H](CO)N4CCCCN(C(=O)Cc5ccccc5)C[C@@H]34)cc2)c1	x	1.3	-0.1	x	1.8
CCCCN1CCC(C#N)(Nc2ccccc2)CC1	x	-3.1	21.7*	-6.2	-3.9
C[C@@H]1CN([C@@H](C)CO)C(=O)c2c(c3ccccc3n2C)-c2ccccc2CO[C@@H]1CN(C)C(=O)Oc1ccccc1	x	-0.3	0.9	x	x
CC(=O)OC1(c2ccccc2)CCN(C)C2CCCCC21 (stereo unspecified)	24.9	x	x	-0.8	-3.5
Cn1c(NN=O)nc2ccccc21	-7.0	36.2*	-5.2	-5.3	28.3
CN1CCN(Cc2nc3ccccc3n2C)CC1	x	x	x	-4.4	16.6
Cc1c(N=Cc2c(O)n(Cc3ccccc3)c(=O)[nH]c2=O)c(=O)n(-c2ccccc2)n1C	-31.6	1.5	1.7	-0.1	x
Cc1ccc(OC(=O)N(C)C[C@H]2OCc3ccccc3-c3c(n(C)c4ccccc34)C(=O)N([C@@H](C)CO)C[C@H]2C)cc1	x	1.8	4.8	x	x
CC=Cc1ccc2n(c1=O)C[C@H]1[C@H](CO)[C@@H](C(=O)OC)[C@@H]2N1S(=O)(=O)c1cccc(C)c1 (mixture of isomers)	x	-0.6	-5.0	x	-2.6
CC(=O)OC1(c2ccccc2)CCN(C)CC1(C)C (stereo unspecified)	-22.8	4.0	15.3*	-2.8	-1.9
COc1ccc(NC2(C#N)CCCCC2)cc1	-1.1	-2.8	x	15.7	3.7
O=C(N/N=C/C1C(=O)NC(=S)N(c2ccccc2)C1=O)c1cc(Br)c(O)c(Br)c1 (stereo unspecified)	-17.3	24.0	7.4	-6.8	65.1*
Clc1ccc(C(Cn2ccnc2)OCc2csc3c(Cl)cccc23)c(Cl)c1 (stereo unspecified)	86.1*	0.8	0.8	x	-23.2
COC(=O)C[C@H]1CC[C@@H]2NC[C@H](O)COC[C@H]2O1	x	x	x	x	23.8
CCCNC(=O)[C@H]1[C@H](CO)[C@H]2Cn3c(cccc3=O)[C@H]2N1CC	x	7.0	-5.8	x	x
O=C(Cc1ccncc1)N1CCCCN2[C@H](CO)[C@H](c3ccc(C#Cc4ccccc4F)cc3)[C@@H]2C1	x	x	x	x	21.7
CN1C(=O)NC(=O)/C(=C\c2ccc([N+](=O)[O-])o2)C1=O	10.1	x	x	+	8.0
O=C(O)c1cccc2c1NC(c1cccc([N+](=O)[O-])c1)C1CC(Sc3ccccc3[N+](=O)[O-])C(Cl)C21 (stereo unspecified)	2.2	54.2*	8.0	-0.2	13.4
O=C1NC(=S)NC(=O)C1=Cc1cccc2cc3ccccc3cc12	-26.1	8.0	-0.6	12.3	20.7*
CN(C)[C@@H]1C(=O)C(C(N)=O)=C(O)[C@@]2(O)C(=O)C3=C(O)c4c(O)ccc(Cl)c4[C@@](C)(O)C3C[C@@H]12 (stereo partly specified)	12.6	44.0*	10.6	x	23.7
